The text below walks through data of PubChem BioAssay AID2129 (The Scripps Research Institute Molecular Screening Center, 2009).

SMILES strings stand for the structures. Out of some 320,000 compounds screened, about 2,200 (0.69%) were called active. For the sample, actives were picked, then their nearest neighbours and some compounds at random. Unmarked numbers belong to inactive results.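 Rule for the calls: active = inhibition above the mean of all tested compounds plus 3 SD, cutoff set per campaign (cut at about 30% in these data); inactive = the rest.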

Sequence of Bcl-2-like protein 1 (Homo sapiens) (Q07817 whole entry, looked up): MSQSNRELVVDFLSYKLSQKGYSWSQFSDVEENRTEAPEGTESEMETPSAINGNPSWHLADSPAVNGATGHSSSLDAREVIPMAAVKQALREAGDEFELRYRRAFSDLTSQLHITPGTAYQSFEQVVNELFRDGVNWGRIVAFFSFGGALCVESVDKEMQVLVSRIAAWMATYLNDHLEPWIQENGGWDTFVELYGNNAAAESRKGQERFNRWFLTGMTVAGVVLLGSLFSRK

The assay addresses Bcl-2-like protein 1 (Homo sapiens) (UniProt Q07817). In words: inhibitors of human Bcl-xL, primary screen, biochemical, fluorescence polarization, HTS (AID 2129).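 Note: 0% = DMSO wells and 100% = unlabeled Bim-BH3 peptide competitor; inhibitors lower millipolarization by displacing the labeled peptide.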 The conditions noted are these: GST-Bcl-xL / FITC-Bim BH3 peptide fluorescence polarization; at 10.9 µM; active compounds read high.
For the molecule `Cc1ccc(C(=O)N/N=C/c2cccc3ccccc23)cn1`, the inhibition is 0.59%.

As for `CC1=C(C(=O)N(C)C)C(c2ccccc2OC(F)F)NC(=O)N1` (stereo not given), the inhibition is 3.23%.

Regarding `CC1(C)C=C2[C@H]3CC[C@@H]4[C@@]5(C)CCC(=O)C(C)(C)[C@@H]5CC[C@@]4(C)[C@]3(C)CC[C@@]2(C(=O)O)CC1`, the inhibition was 5.29%.

With `Cc1[nH]c2ccccc2c1CCN(Cc1cccs1)C(=S)NC(C)(C)C`, the inhibition was 3.98%.

For the molecule `COCCNc1nc2nonc2nc1N(C)Cc1ccc(C)cc1`, the inhibition was 0.5%.

In the case of `Cc1ccc(NC(=S)NC(=O)c2ccc(-c3ccccc3)cc2)cc1`, the inhibition was 1.62%.

In the case of `COC/C=C/C1=CC2=CC(=O)C(C)(OC(=O)CCC(=O)OC)C(=O)C2=CO1` (stereo not given), the inhibition was 46.1% (active).

Take `CC(=O)c1cnn(-c2cc(Oc3ccc(F)cc3)ncn2)c1C`: the inhibition is 2.24%.

On to `O=C(CSc1nc2ccccc2c(=O)n1-c1ccc(F)cc1)NC1CC1`, for which the inhibition is 6.71%.

Regarding `CCOc1ccc(-n2c(SCC(=O)NC3CCS(=O)(=O)C3)nnc2-c2cccnc2)cc1` (stereo not given), the inhibition was -6.49%.

As to `COC(=O)[C@H](Cc1ccccc1)NC(=O)Nc1ccc(OC)cc1`, the inhibition is 0.58%.

In the case of `COC(=O)C1CCN(C(=O)c2cc(=O)[nH]c3ccccc23)CC1`, the inhibition was 1.35%.

Turning to `COc1ccc(C(=O)N(Cc2ccccc2)c2ccc(C)cc2)cc1S(=O)(=O)N1CCOCC1`, the inhibition is 5.85%.

As for `O=C(NC1CCCCC1)N1CCc2[nH]c3ccccc3c2C1`, the inhibition was 16.5%.

Consider `CN(CC(=O)Nc1ccc(Cl)c(C(F)(F)F)c1)C(=O)CCC(=O)c1ccccc1`, for which the inhibition was 45.3% (active).

As to `COc1ccccc1CNS(=O)(=O)c1ccc2c(c1)NC(=O)CS2`, the inhibition was -2.44%.

As to `Cc1ccc(C2(c3ccc(C)cc3)NC(=O)N(Cc3c(C)noc3C)C2=O)cc1`, the inhibition was 6.73%.

On to `Cc1ccc(S(=O)(=O)N(C)C)cc1NC(=O)c1n[nH]c(=O)c2ccccc12`, for which the inhibition is -2.28%.

Take `CCOc1cc(NC(=S)NCCCOC)c(OCC)cc1NC(=O)c1ccco1`: the inhibition was 1.13%.

Consider `C=CCNc1nnc(SCC(=O)N2CCCCC2)c2ccccc12`, for which the inhibition was 108% (active).

As for `Cc1c(C)c(C)c2[nH]c(=S)[nH]c2c1C`, the inhibition is -44%.

Consider `Cc1ccc(CSCC(=O)N(C)CC(=O)Nc2ccc(C)cc2)cc1`, for which the inhibition was 1.73%.

As to `FC(F)(F)c1cccc(Nc2ncnc3ccccc23)c1`, the inhibition is -2.73%.

For `COc1ccc(C2C=C(c3ccc(Br)cc3)Nc3nc(NS(C)(=O)=O)nn32)cc1` (stereo not given), the inhibition was 164% (active).

On to `N#CCc1c(C#N)c(N)nc(N2CCCC2)c1C#N`, for which the inhibition is 1.69%.
